IL1B secr inh: blocks inflammasome-driven IL-1 beta release | 360,000 tested, 4.7% active | AID 743279 | activity change, % at 57.5 µM | THP-1 LPS/ATP IL-1B secretion, AlphaLISA, 16 h; active compounds read low; in the data active = activity change below about -50%; inconclusive = mostly about -30% to -49%; also: % is scaled to controls: 0 for no effect and ±100 for the full control effect
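Secreted IL-1B measured by AlphaLISA bead assay after 16 h compound exposure of THP-1 cells; compounds (final up to 57.5 uM) added 1 h before LPS (250 ng/mL) and ATP (1.25 mM) stimulation; lower signal means less secretion.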
DRD3 agonist: D3 dopamine receptor (human) agonism. P35462. D3R DiscoveRx beta-arrestin cells, luminescence, 90 min. max activation, %. 410,000 tested, 0.58% active. AID 652048; in the data active = max activation above about 30%; also: 0% is about no effect
Target sequence (P35462 whole entry, looked up): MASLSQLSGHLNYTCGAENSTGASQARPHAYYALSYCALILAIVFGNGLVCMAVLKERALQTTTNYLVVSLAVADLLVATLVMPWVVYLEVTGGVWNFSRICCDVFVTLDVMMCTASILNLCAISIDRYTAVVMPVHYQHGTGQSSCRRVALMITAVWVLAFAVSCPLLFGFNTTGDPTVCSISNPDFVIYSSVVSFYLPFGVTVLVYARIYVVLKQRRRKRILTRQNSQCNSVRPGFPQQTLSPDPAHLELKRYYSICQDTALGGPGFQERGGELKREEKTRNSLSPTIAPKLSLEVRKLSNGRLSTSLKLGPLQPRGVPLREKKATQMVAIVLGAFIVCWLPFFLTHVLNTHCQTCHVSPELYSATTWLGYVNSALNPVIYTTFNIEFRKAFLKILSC
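Cells at 1500/well, incubated overnight, then treated with pinned compounds (dopamine as control) for 90 min at 37 degrees C. DiscoveRx reagent added for 30 - 60 minutes at room temperature; luminescence read.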
D3 antag: D3 dopamine receptor (human) antagonism; P35462; D3R cells, DiscoveRx beta-arrestin luminescence, antagonist mode; active compounds read low; max response, negative = inhibition, %; 360,000 tested, 2.5% active; in the data active = max response below about -50%; inconclusive = no clear call, values can overlap the other calls; also: % is scaled to controls: 0 for no effect and ±100 for the full control effect
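Cells plated overnight at 1500 cells/well, then exposed to library compounds with dopamine controls for 90 minutes at 37 degrees C. DiscoveRx reagent added for 30–60 minutes at room temperature; luminescence read, quantitative HTS format.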
ClpP mod: qHTS Assay for Activators of ClpP; ATP-dependent Clp protease proteolytic subunit (Bacillus subtilis (strain 168)), P80244; purified B. subtilis ClpP, FRET peptide cleavage, 20 min; Potency, µM (series often up to 57.5 µM), for the others: at the top dose activity change, negative = active; 340,000 tested, 1.9% active; AID 651965, 2013; active = well fitted falling curve with a large enough effect; inconclusive = small, poorly fitted or top-dose-only effect; inactive = no such curve, though single readings can be large or run the other way; also: potency is read from the fitted curve at half-maximal effect; the source files actives as falling curves though it sought activators and does not explain the sign; nearly all actives have a fitted effect of over 65% in size
Target sequence (P80244 whole entry, looked up): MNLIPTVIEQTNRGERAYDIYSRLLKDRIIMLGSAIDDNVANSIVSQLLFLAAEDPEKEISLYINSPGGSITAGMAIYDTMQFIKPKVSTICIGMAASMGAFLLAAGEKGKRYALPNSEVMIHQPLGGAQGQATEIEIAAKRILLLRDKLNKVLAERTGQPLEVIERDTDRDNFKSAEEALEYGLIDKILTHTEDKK
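Purified B. subtilis ClpP, 10 microg/mL final in Tris/HCl pH8 with KCl, BSA, glycerol and Tween-20, cleaved an Abz/nitrotyrosine-quenched decapeptide. Fluorescence (ex 320, em 430) was read at 0 and 20 min at room temperature. Delta was normalized to 5.8 microM ADEP and DMSO/no-enzyme controls.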
DT40 TDP1 CPT: growth inhibition of DT40 Tdp1-/-;hTDP1 cells with camptothecin (screen for TDP1 inhibitors); AID 686979; 420,000 tested, 12% active; Potency, µM (highest dose often 46.2 µM), inactives show at the top dose activity change, negative = growth inhibition, actives largely listed as inhibitors; chicken DT40 Tdp1-/-;hTDP1 cells + 20 nM CPT, ATP luminescence, 48 h; also: potency is read from the fitted curve at half-maximal effect; % is scaled to controls: 0 for no effect and ±100 for the full control effect; nearly all actives have a fitted effect of over 55% in size
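Chicken DT40 Tdp1-/- cells stably complemented with human TDP1 were seeded at 400 cells/well in medium containing 20 nM camptothecin, exposed to pin-transferred compounds, and grown at 37 °C for at least 48 hr. Viability was read as ATP luminescence.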
TDP1 cell noCPT: qHTS for Inhibitors of human tyrosyl-DNA phosphodiesterase 1 (TDP1): qHTS in cells in absence of CPT; DT40 Tdp1-/- hTDP1 cells, no CPT, ATP luminescence, 48 h; Potency, µM (doses to about 46.2 µM), for the others: at the top dose activity change, negative = growth inhibition, usual class: inhibitors; 420,000 tested, 15% active; also: potency is read from the fitted curve at half-maximal effect; % is scaled to controls: 0 for no effect and ±100 for the full control effect; nearly all actives have a fitted effect of over 55% in size
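A cellular qHTS used chicken DT40 cells lacking endogenous Tdp1 but carrying stably transfected human TDP1. Compounds were applied without camptothecin, and cell growth kinetics were judged by ATP-dependent luminescence after ≥48 hr.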
* = called active by the depositor; ? = inconclusive; nt = not tested or not shown; [ ] = another dose, or the depositor's remark. An excerpt weighted towards active compounds, which were near 21% of everything screened. Unless noted, calls follow the shape of the dose curve; as a rule, active = well fitted inhibition curve with a large enough effect; inconclusive = small, poorly fitted or top-dose-only effect; inactive = flat fitted curve, though single readings scatter.

SMILES	IL1B secr inh	DRD3 agonist	D3 antag	ClpP mod	DT40 TDP1 CPT	TDP1 cell noCPT
CCN(CC)C(=O)C1=C(C)N(CCCN2CCCC2=O)C(=O)C(CC(=O)NCc2cccc3ccccc23)C1 (centres undefined)	9.4	3.2	19.0	-2.6%	-16.8%	?
C=CCN=C1N[C@@H](c2ccccc2)C(C(=O)OC)=C(C)N1CCOC	-7.5	-11.3	-3.2	-1.0%	-27.5%	-23.3%
COc1ccc(C(=O)Nc2ccc3ccccc3c2)cc1OC	-21.6	-3.8	0.0	0.0%	1.7%	-14.2%
O=C(NCC1CCCO1)C(=O)NCC(c1ccco1)N1CCN(c2ccccc2F)CC1 (centres undefined)	38.4	50.8*	87.5	0.7%	-4.3%	?
O=C(Nc1ccc(Cl)cn1)c1ccc([N+](=O)[O-])o1	-225.6*	2.4	-3.7	nt	2.31µM*	14.6µM*
CCOc1ccccc1NC(=O)c1cnc(NS(=O)(=O)c2ccccc2)nc1	10.8	2.4	-5.9	nt	-16.8%	?
O=C(C[n+]1ccccc1Cl)c1ccc(F)cc1	nt	nt	nt	-7.7%	-14.1%	-16.4%
CC(C)[C@H](NC(=O)c1c(F)cccc1F)C(=O)N1CCN(c2ccc(F)cc2)CC1	-9.8	5.2	3.2	nt	?	20.6µM*
CCCCCOc1ccc(/C=C/C(=O)Nc2sc3c(c2C(=O)OCC)CCC3)cc1OC	nt	-9.8	nt	-4.2%	-5.4%	?
C=CCc1ccc(OCCCCN2CC(C)CC(C)C2)c(OC)c1 (centres undefined)	-17.1	-22.9	-104.5*	nt	16.4µM*	20.6µM*
O=C(NNC(=O)c1cccc(Br)c1)Nc1ccc(Cl)cc1	20.5	-15.7	-66.7*	nt	23.1µM*	?
C=C(C)Cn1c(CCNC(=O)CC)nc2ccccc21	-5.8	-5.2	-17.4	31.6µM*	-18.9%	-29.7%
COC(=O)N1c2ccccc2C23[C@@H]4CN5CCC[C@]6(CCC12C(O)(C6)C4=O)[C@H]53	nt	nt	nt	nt	-14.5%[9.04 µM]	-14.8%[9.04 µM]
COc1ccc(NC(=O)C(C)n2nc(C)c3c(C)n(-c4ccccc4)nc3c2=O)cc1Cl (centres undefined)	nt	4.6	nt	-0.4%	-28.4%	?
CN1CCN(c2ccc(CNC(=O)C3Cc4c(-c5cccc(F)c5)ccnc4O3)cc2)CC1 (centres undefined)	?	-13.5	-56.1*	0.5%	?	20.6µM*
CN(Cc1ccccc1)S(=O)(=O)c1ccc(Cl)c(C(=O)N2CCC(C(N)=O)CC2)c1	25.8	-0.4	15.4	nt	23.1µM*	10.3µM*
O=S(=O)(c1ccc2nc(-c3ccccc3)[nH]c2c1)N1CCN(c2ccc(Cl)cc2)CC1	5.9	2.4	-4.1	-1.3%	?	?
CCCCCCCCCCOC(=O)NC1CCS(=O)(=O)C1 (centres undefined)	-4.3	1.1	5.8	nt	?	20.6µM*
CC(C)[C@H](CO)Nc1nc(Nc2ccc(C(=O)O)c(Cl)c2)c2ncn(C(C)C)c2n1	nt	nt	nt	nt	4.2%	-0.9%
COCC(=O)N(Cc1cc2cc(OC)ccc2[nH]c1=O)c1ccc(C)cc1	-14.8	-4.1	-5.6	25.1µM*	?	?
CC(=O)c1ccc[nH]1	nt	nt	nt	nt	-12.2%	0.6%
Cc1ccc(C(=O)N2CCN(Cc3ccc4c(c3)OCO4)CC2)c(Cl)c1	-59.2*	-23.7	-86.3*	nt	8.2µM*	16.4µM*
OC(c1ccc(Cl)cc1)c1ncc(-c2cccc(F)c2)[nH]1 (centres undefined)	-8.5	-10.1	20.5	-1.0%	?	?
Cc1ccccc1-c1ccc(CN2C(C(C)C)C(=O)N(Cc3cn(CCC4OCCO4)nn3)CCS2(=O)=O)cc1 (centres undefined)	-57.0*	6.1	7.8	2.5%	?	18.4µM*
Cc1cc(NC(=O)/C=C/c2ccccc2Cl)n(-c2nc3ccccc3[nH]2)n1	-6.4	13.0	-4.6	0.8%	?	10.3µM*
SMILES	IL1B secr inh	DRD3 agonist	D3 antag	ClpP mod	DT40 TDP1 CPT	TDP1 cell noCPT
CC1=NOC(=O)/C1=C\c1ccc(-c2ccc(Cl)cc2Cl)o1	-62.4*	3.5	9.4	-0.2%	13µM*	11.6µM*
CC1CCN(C(=O)COC(=O)C23CC4CC(CC(O)(C4)C2)C3)CC1	22.5	1.2	-0.6	0.9%	-9.9%	5.8%
CC1CCN(S(=O)(=O)c2cc(C(=O)NC3(C)CCS(=O)(=O)C3)ccc2Br)CC1 (centres undefined)	19.4	-2.0	0.1	1.7%	-5.5%	9.8%
O=C(/C=C/c1cccc(Cl)c1)c1nc2ccccc2[nH]1	-16.7	-5.8	-56.5*	-6.2%	11.6µM*	9.2µM*
NC(CSC1(c2cccc3ccccc23)c2ccccc2-c2ccccc21)C(=O)O (centres undefined)	17.4	-2.5	-0.9	-2.5%	?	?
CC1CN(c2cc(-c3ccccc3)c3ccccc3n2)CC(C)O1 (centres undefined)	5.8	2.3	13.7	25.1µM*	-24.4%	?
Cc1cccc(C(=O)NCC(=O)N2CCN(c3ccc(Cl)cc3)CC2)c1	-12.4	4.9	-1.9	1.2%	?	?
COc1ccc(C(=O)NCC2Cc3cc(C)cc(-c4nc5ccccc5s4)c3O2)c(OC)c1OC (centres undefined)	nt	nt	nt	nt	8.9%[9.04 µM]	-10.0%
Cc1cc(C)cc(Cn2c3ccc(NC(=S)NCc4ccccc4F)cc3c(=O)n2C)c1	?	-5.9	8.0	5.0%	?	?
COc1ccc(N2CCN(C(=O)CCN3C(=S)NC(C)(C)CC3C)CC2)cc1 (centres undefined)	11.2	-0.7	4.9	nt	12.3%	-20.5%
CCOC(=O)C1CCCN(CCC(=O)Nc2c(C(=O)OC)[nH]c3cc(OC)ccc23)C1 (centres undefined)	19.1	5.1	0.0	-25.9%	0.9%	-8.4%
Cc1cc(NCc2ccccn2)n2ncc(-c3ccc(Cl)cc3)c2n1	-2.8	11.1	5.6	nt	0.581µM*	0.82µM*
CCc1ccc(OCC(=O)NNC(=S)NC(=O)C2CCCCC2)c(Br)c1	24.9	10.1	2.6	1.0%	?	?
Cc1nn(-c2ccccc2)c(Cl)c1C(=O)OCC(=O)NCCc1ccc(S(N)(=O)=O)cc1	-11.7	3.6	19.6	1.5%	5.7%	-22.7%
CCN(CC(=O)Nc1c(F)cccc1F)C(=O)C1=COCCO1	6.4	3.7	-7.0	0.7%	-17.8%	-2.3%
Cc1nn2c(=O)cc(COC(=O)c3ccccc3NC(=O)C(C)C)nc2s1	nt	4.7	nt	4.8%	?	11.6µM*
COc1ccc(-c2nnc(NC(=O)c3cc(Cl)ccc3Cl)o2)cc1	30.5	-3.2	0.0	-2.6%	16.4µM*	?
COc1ccc(S(=O)(=O)N2CCCCC2)cc1NC(=O)c1ccccc1	18.2	1.7	-4.3	nt	6.6%	-19.1%

Screens: PubChem BioAssay, National Center for Advancing Translational Sciences (NCATS)
